Most compounds without a hit are left out; they make up all but 1.7% or so of the library.
GLP1R cytotox: cytotoxicity in counter-screen for GLP-1R inverse agonists; HEK293 cAMP-luciferase reporter cells, luminescence, 24 h; Potency, µM (titrated, usually from 38.3 µM), usual class: inhibitors; actives 0.13% (n = 410,000); AID 624418;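 further: loss of luciferase light is scored as toxicity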
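Compound-treated cells are incubated 24 hr at 37 deg C under 5% CO2 after a 12 hour attachment period, then luciferase detection reagent is added and luminescence is measured following 12 min at room temperature; lowered signal indicates toxicity.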
GLP1R ag: GLP-1 receptor (human) agonism | P43220 | HEK293 GLP-1R CRE-luciferase, luminescence, 4-6 h; cells express a hypersensitive GLP-1R form | Potency, µM (highest dose often 45.6 µM), actives largely listed as activators | actives 0.007% (n = 380,000) | AID 624172
Target sequence (P43220 whole entry, looked up): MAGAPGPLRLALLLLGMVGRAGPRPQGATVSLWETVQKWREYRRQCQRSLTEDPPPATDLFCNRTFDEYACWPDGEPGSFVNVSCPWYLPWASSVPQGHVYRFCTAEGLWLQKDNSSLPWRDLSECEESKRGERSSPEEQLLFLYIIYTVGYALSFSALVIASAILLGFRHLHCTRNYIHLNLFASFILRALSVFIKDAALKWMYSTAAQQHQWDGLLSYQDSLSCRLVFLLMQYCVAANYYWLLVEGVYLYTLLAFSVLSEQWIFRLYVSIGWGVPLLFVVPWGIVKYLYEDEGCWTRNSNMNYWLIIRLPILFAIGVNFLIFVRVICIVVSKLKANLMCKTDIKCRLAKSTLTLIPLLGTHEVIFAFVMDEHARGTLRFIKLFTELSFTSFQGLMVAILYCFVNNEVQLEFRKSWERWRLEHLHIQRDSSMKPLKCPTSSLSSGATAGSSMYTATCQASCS
GLP-1R inv ag: inverse agonists of human GLP-1 receptor | HEK293 GLP-1R CRE-luciferase, luminescence, 24 h; GLP-1R form is constitutively active | Potency, µM (doses to about 38.3 µM), usual class: inhibitors | P43220 | actives 1.6% (n = 410,000); further: nearly all actives have a fitted effect of over 55% in size
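Inverse agonism was detected as reduced cAMP-driven luciferase luminescence after 24 h compound treatment. The cells were HEK293 clones expressing constitutively active human GLP-1R with the reporter. Reporter-only and GPR119 cell lines served as counterscreen controls.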
PTHR1 agonist: PTHR1 (human) receptor agonism; Q03431; Potency, µM (highest dose often 115 µM), most hits filed as activators; HEK293 GP2 PTHR1 cells, GloSensor cAMP luminescence, 1 h; actives 0.075% (n = 410,000); AID 743266; further: nearly all actives have a fitted effect of over 55% in size
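HEK-293-derived GP2 cells expressing PTHR1 and a GloSensor cAMP reporter, 3,000/well, plated overnight, given luciferin plus IBMX (each 0.5 mM as added) for 1 h at 37 °C, then compound for 1 h at 37 °C. Luminescence was read after 15 min at room temperature.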
Numbers stand for hits; 0 = inactive; ? = inconclusive; - = not tested or not shown; [ ] = dose if it differs, or a comment. The call rests on the fitted dose curve; in most records, active means well fitted curve in the direction sought with a large enough effect; inconclusive means small, poorly fitted or top-dose-only effect, or another doubt; inactive means no such curve, though single readings can be large; an effect the other way counts as inactive or inconclusive.

SMILES	GLP1R cytotox	GLP1R ag	GLP-1R inv ag	PTHR1 agonist
Clc1ccccc1CSc1cc2c(nn1)-c1ccccc1CC2	0	0	10µM	0
CSc1ccccc1NC(=O)CO/N=C(\C)c1cc2ccccc2o1	0	0	?	?
CCn1c2ccccc2c2cc(CN3CCN(Cc4ccc(Br)cc4)CC3)ccc21	0	-	?	0
Cc1cccc(NC(=O)c2c([N+](=O)[O-])c(C(C)(C)C)nn2C)c1	0	0	5µM	0
COc1ccccc1NC(=O)Nc1nc(CC(=O)Nc2cccc(F)c2)cs1	?	0	?	0
Cc1ccc(CSCCC(=O)NCCC2=CCCCC2)cc1	0	0	?	0
N#Cc1ccc(NC(=O)Nc2ccc(Cl)cc2)cc1	0	0	6.3µM	0
COc1ccccc1N1CCN(C(=O)c2cc(-c3ccccc3)nc3c2cnn3C(C)C)CC1	0	0	11µM	0
Cc1nn(Cc2ccc(Cl)cc2)c(C)c1NC(=O)c1c(-c2ccccc2)noc1C	0	0	?	0
CCNC(=S)N(CCc1ccc(S(N)(=O)=O)cc1)C1CC(=O)N(c2ccccc2)C1=O (configuration not stated)	0	0	?	0
COC1C(OC(=O)/C=C/C=C/C=C/C=C/C(=O)O)CCC2(CO2)C1C1(C)OC1CC=C(C)C (configuration not stated)	-	0	-	-
COc1ccc(C(=O)C(CN2CCCC2)c2ccccc2)cc1 (configuration not stated)	?	0	5.62µM	0
CC(=O)c1ccc(OCc2cc(C(=O)N(C)Cc3nc4c(C)cccc4[nH]3)no2)cc1	0	0	0	0
O=C(c1nc(-c2ccc(Cl)cc2)n2c1CCCCC2)N1CCN(c2ccc(F)cc2)CC1	0	-	10µM	0
Clc1ccc(-c2cc(CN3CCOCC3)no2)cc1	0	0	0	0
CC(=O)N1CCc2c(sc3c2c(=O)n(CCc2ccccc2)c(=O)n3Cc2ccccc2C)C1	0	0	?	0
Cc1cccc(N2CCN(C(=O)c3ccc4[nH]c(C)c(C)c4c3)CC2)c1C	0	0	2.51µM	0
Oc1ccc(N=Nc2ccc3c(c2)OCCO3)c2ncccc12	10µM	0	?	0
CCc1ccc(C(=O)c2cn(CC(=O)Nc3cc(C)ccc3C)c3nc(C)ccc3c2=O)cc1	0	-	0	0
Cc1noc(C)c1S(=O)(=O)Nc1ccc2c(c1)C(=O)N([C@H](C)CO)C[C@@H](C)[C@@H](CN(C)Cc1ccc3c(c1)OCO3)O2	0	0	0	0
O=S(=O)(Nc1ccccc1-c1ccccc1)c1ccccc1	0	0	6.3µM	0
CCOC(=O)c1ccc(N2C(=O)c3n[nH]c(-c4ccco4)c3C2c2ccc([N+](=O)[O-])cc2)cc1 (configuration not stated)	?	0	7.08µM	0
Cc1c(C)n(Cc2ccc(F)cc2)c2ccc(C(=O)NCc3ccco3)cc12	0	-	?	0
CN(CCOc1ccc(F)cc1)Cc1ccccc1	0	0	0	0
Cc1ccc(OCC(O)CNC(C)c2ccccc2)cc1C (configuration not stated)	0	0	5µM	0
SMILES	GLP1R cytotox	GLP1R ag	GLP-1R inv ag	PTHR1 agonist
CCC(CC)C(=O)N(C)c1c(C)nc2c(OCc3cccc(Cl)c3)cccn12	0	0	?	0
Cc1nn(Cc2ccc(Cl)c(Cl)c2)c(C)c1NC(=O)c1cn(-c2ccccc2)nc1-c1ccccc1	0	0	10µM	0
Cc1ccc(-c2nn(-c3ccccc3)cc2C2SCC(=O)N2Cc2ccccc2)o1 (configuration not stated)	0	0	11µM	0
CC(C)(C)OC(=O)N1CCC(c2c(C(=O)NCc3cccs3)cnn2-c2ccc(F)cc2F)CC1	0	-	?	0
CC[C@@H]1/C=C(\C)C[C@H](C)C[C@H](OC)[C@H]2O[C@@](O)(C(=O)C(=O)N3CCCC[C@H]3C(=O)O[C@H](/C(C)=C/[C@@H]3CC[C@H](Cl)[C@H](OC)C3)[C@H](C)[C@@H](O)CC1=O)[C@H](C)C[C@@H]2OC	-	0	-	-
CCCCNC(=S)Nc1ccccc1Cc1ccccc1	?	0	11µM	0
CCOc1ccc(C2c3[nH]c4ccccc4c3CCN2C(=O)CCC2CCCC2)cc1 (configuration not stated)	0	-	1.26µM	0
CCOC(=O)c1c(-c2ccc(OC)cc2)csc1NC(=O)CSc1ccccc1	0	0	4.5µM	0
O=C(COc1ccccc1)Nc1ccccc1N1CCCCC1	0	0	11.2µM	0
CCOc1ccc(CCNC(=O)Nc2cccc(OC)c2)cc1OCC	0	0	11µM	0
Clc1ccc(CN2C3=NCCCN3c3ccccc32)cc1Cl	0	0	11µM	0
O=C(NCCc1ccccc1Cl)c1ccc2c(=O)n(-c3ccccc3)c(=O)[nH]c2c1	0	-	0	0
CCOC(=O)c1c(NC(=O)C(NCCN(C)C)c2ccccc2)sc2c1CCCC2 (configuration not stated)	3.98µM	0	?	0
COc1cc2ccccc2cc1C(=O)NC1CCC(C)CC1 (configuration not stated)	0	?	10µM	0
O=C(OCC1(COC(=O)c2cccnc2)CCCC(COC(=O)c2cccnc2)(COC(=O)c2cccnc2)C1O)c1cccnc1	-	0	-	-
O=C1CSC(c2cn(-c3ccccc3)nc2-c2cc3ccccc3o2)N1Cc1ccccc1 (configuration not stated)	0	0	?	0
COc1cccc(NC(=O)N2CCN(c3nc(-c4cccc(OC)c4)cs3)CC2)c1	0	0	12.6µM	0
CC(=O)Nc1ccc(C2=NNC(=Nc3cccc(S(=O)(=O)N(C)C)c3)SC2)cc1	?	0	?	0
CN(C)c1cc(N/N=C/c2ccc(Cl)cc2)nc(N(C)C)n1	?	0	2.5µM	0
C[C@H](OC(=O)N1CCN(C(c2ccccc2)c2ccccc2)CC1)[C@@H]1O[C@@]2(C)CCC[C@H]1O2	0	0	10µM	0
Cc1[nH]c2ccc(C(=O)Nc3ccc(F)cc3)cc2c1C	0	-	?	0
Cc1[nH]c(-c2ccc(F)cc2)cc1C(=O)N1CCN(c2cccc(Cl)c2)CC1	?	0	5.01µM	0
Cc1sc2ncnc(N3CCC(C(=O)N(C)CC(=O)Nc4ccc(Cl)c(C(F)(F)F)c4)CC3)c2c1C	?	0	2.5µM	0
COC(=O)c1ccc(NC(=O)CC2C(=O)N(c3ccccc3)C(=O)N2C2CCCC2)cc1 (configuration not stated)	0	-	0	0
Cc1onc(-c2ccc(Cl)cc2)c1-c1ccnc(SCC(=O)Nc2cc(Cl)cc(Cl)c2)n1	0	0	3.55µM	0
COc1ccc(-n2c(C)nc3cc(C(=O)NC4CCCCCC4)ccc32)cc1	0	-	?	0
Cc1cccc(Cn2cc(C(=O)Nc3ccc(F)c(C(F)(F)F)c3)ccc2=O)c1	0	-	10µM	0
CC(=O)N1CCCc2ccc(NC(=O)c3ccc(OC(C)C)cc3)cc21	0	-	0	0

Source: PubChem
